NPC1 promoter act – qHTS Assay for NPC1 Promoter Activators. AID 485313, 2010. Potency, µM (highest dose often 9.22 µM), usual class: activators. Huh7 NPC1 promoter luciferase reporter, 24 h. actives 2.4% (n = 320,000); note: nearly all actives have a fitted effect of over 60% in size
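Huh7 reporter cells (NPC1 promoter driving luciferase) are dosed with compound for 24 h at 37 °C, 5% CO2; luciferase detection reagent is then added and luminescence measured after 10 min at ambient temperature.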
SMN2 splice enh – qHTS Assay for Enhancers of SMN2 Splice Variant Expression | HEK293 SMN2-luciferase splicing reporter, luminescence, 30-36 h | Potency, µM (doses to about 46.1 µM), hits mostly activators | actives 2.8% (n = 210,000) | AID 1458, 2008; note: nearly all actives have a fitted effect of over 55% in size
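HEK293 cells carry an SMN2 minigene-luciferase reporter in which exon 7 inclusion puts luciferase in frame. Cells were seeded at 2000 cells/well, attached for 10-12 hours, then exposed to compounds for 30-36 hours at 37C before ONE-Glo luminescence.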
Rab9 prom act – qHTS Assay for Rab9 Promoter Activators | Huh7 Rab9 promoter-luciferase reporter, luminescence, 24 h | Potency, µM (doses to about 9.22 µM), hits mostly activators | actives 2.8% (n = 320,000); note: nearly all actives have a fitted effect of over 60% in size
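Huh7 reporter line, Rab9 promoter upstream of luciferase. Compound exposure 24 h at 37 °C in reduced-serum medium with 10% FBS. Read-out: luminescence.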
ELG1 DNA repair – qHTS screen for small molecules that inhibit ELG1-dependent DNA repair in human embryonic kidney (HEK293T) cells expressing luciferase-tagged ELG1. HEK293T ELG1-luciferase reporter, luminescence, 16 h; DNA damage induced by 5-fluorouridine. Potency, µM (highest dose often 46.1 µM), hits mostly inhibitors. actives 2.3% (n = 330,000). AID 504467, 2011; note: nearly all actives have a fitted effect of over 55% in size
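Luminescence from the luciferase reporter, measured 30 min after ONE-Glo reagent at room temperature, was the read-out. Beforehand, 2,000 cells per well were exposed for 16 hr at 37 °C to 5-fluorouridine together with compound or vehicle.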
FLuc counter – qHTS profiling assay for firefly luciferase inhibitor/activator using purifed enzyme and Km concentrations of substrates (counterscreen for miR-21 project); actives 6.9% (n = 360,000); Potency, µM (highest dose often 57.5 µM), hits mostly inhibitors; Luciferin 4-monooxygenase (Photinus pyralis), P08659; purified FLuc, Km substrates, luminescence inhibition; AID 588342, 2011; note: nearly all actives have a fitted effect of over 55% in size
Target sequence (P08659 whole entry, looked up): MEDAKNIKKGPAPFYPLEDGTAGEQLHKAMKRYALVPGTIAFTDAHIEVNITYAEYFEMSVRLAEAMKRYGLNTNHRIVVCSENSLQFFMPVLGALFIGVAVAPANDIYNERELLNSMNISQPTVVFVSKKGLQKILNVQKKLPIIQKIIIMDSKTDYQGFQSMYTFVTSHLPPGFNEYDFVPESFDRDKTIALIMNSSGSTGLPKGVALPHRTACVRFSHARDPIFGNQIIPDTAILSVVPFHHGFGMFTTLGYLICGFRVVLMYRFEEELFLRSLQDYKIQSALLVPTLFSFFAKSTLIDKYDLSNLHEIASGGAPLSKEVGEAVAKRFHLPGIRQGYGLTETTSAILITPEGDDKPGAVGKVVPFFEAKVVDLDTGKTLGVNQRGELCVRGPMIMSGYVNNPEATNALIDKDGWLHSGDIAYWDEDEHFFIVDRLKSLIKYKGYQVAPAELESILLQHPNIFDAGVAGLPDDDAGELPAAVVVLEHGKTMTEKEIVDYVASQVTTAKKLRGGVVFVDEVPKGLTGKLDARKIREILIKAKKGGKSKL
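Purified P. pyralis luciferase (10nM final) with 10uM D-luciferin and 10uM ATP (Km levels) in 50mM Tris acetate pH 7.5, 10mM Mg acetate, 0.01% Tween-20, 0.05% BSA; qHTS 6-point titration, ~60 µM downward; luminescence read.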
ELG1 genotoxic – qHTS screen for small molecules that induce genotoxicity in human embryonic kidney (HEK293T) cells expressing luciferase-tagged ELG1. HEK293T ELG1-luciferase reporter, luminescence, 16 h. Potency, µM (doses to about 46 µM), usual class: activators. actives 1.3% (n = 330,000). AID 504466, 2011; note: nearly all actives have a fitted effect of over 60% in size
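Genotoxic stress is detected as increased luminescence from luciferase-tagged ELG1 in HEK293T cells, measured with ONE-Glo after a 16 hr treatment at 37 °C.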
Each line names hits and unclear results; the compound was inactive in the other large screens; ! = a repeat was not active. Rows were chosen to be rich in hits. Some 9.3% of all compounds tested hit in one or more screens of this group. Calls come from the whole dose curve; as a rule, active = well fitted curve in the direction sought with a large enough effect; inconclusive = small, poorly fitted or top-dose-only effect, or another doubt; inactive = no such curve, though single readings can be large; an effect the other way counts as inactive or inconclusive.

O=C(NCc1ccccn1)C1CCN(C(=O)c2cc3sccc3n2Cc2ccc(F)cc2)CC1	ELG1 DNA repair 21µM
O=C(c1ccc(S(=O)(=O)N2CCCC2)cc1)N1CCCCCC1	none (no result: SMN2 splice enh)
Cc1ccnc(NC(=O)Nc2ccc3c(c2)OCO3)c1	NPC1 promoter act 0.63µM, SMN2 splice enh 6.3µM, Rab9 prom act 0.5µM, ELG1 DNA repair inconclusive, FLuc counter 1.9µM, ELG1 genotoxic inconclusive
CN(CC(=O)Nc1ccccc1Cl)C(=O)CSc1nncs1	none (no result: SMN2 splice enh)
O=C(Nc1nc2c(F)cccc2s1)c1ccco1	NPC1 promoter act 1.1µM, Rab9 prom act 1.1µM, ELG1 DNA repair inconclusive, FLuc counter 4.8µM, ELG1 genotoxic 7.3µM (no result: SMN2 splice enh)
CCN(CC)S(=O)(=O)c1cc(NC(=O)C(C)N(C)CC(=O)Nc2c(C)cccc2C)ccc1C (configuration not stated)	ELG1 DNA repair 21µM
N[C@@]1(C(=O)O)CCC[C@@H]1C(=O)O	none (no result: NPC1 promoter act, Rab9 prom act, ELG1 DNA repair, FLuc counter, ELG1 genotoxic)
Cc1ccc2c(c1)CC(C)N2S(=O)(=O)c1nnc(NC(=O)C(C)C)s1 (configuration not stated)	none (no result: NPC1 promoter act, SMN2 splice enh, Rab9 prom act, ELG1 DNA repair, ELG1 genotoxic)
CCC(C)N(C(=O)CSc1nc(-c2ccccc2)cs1)C1CCS(=O)(=O)C1 (configuration not stated)	FLuc counter 17µM
CCOc1ccc(/C=C2\CCC(C3CCCC3)C2=O)cc1OC (configuration not stated)	ELG1 DNA repair inconclusive, FLuc counter inconclusive (no result: SMN2 splice enh)
Cc1cc(CN(C)C(=O)c2ccc3nc(Cc4ccccc4F)oc3c2)on1	NPC1 promoter act 2.8µM, Rab9 prom act 3.2µM, FLuc counter inconclusive (no result: SMN2 splice enh)
Cc1cccc(N2CCN(C(=O)c3ccc4c(c3)N(Cc3cccc(Cl)c3)C(=O)c3ccccc3S4=O)CC2)c1C (configuration not stated)	none (no result: NPC1 promoter act, SMN2 splice enh, Rab9 prom act, ELG1 DNA repair, ELG1 genotoxic)
O=S(=O)(c1ccc(F)cc1)N1CCC(Oc2ccc(-n3cnnn3)cc2)CC1	none (no result: NPC1 promoter act, Rab9 prom act, ELG1 DNA repair, ELG1 genotoxic)
COc1cccc(N2C(=O)C(CC(=O)Nc3ccccc3)N(CCc3sccc3C)C2=O)c1 (configuration not stated)	none (no result: NPC1 promoter act, Rab9 prom act, ELG1 DNA repair, ELG1 genotoxic)
Cc1oc(/N=C/c2ccc(O)cc2O)c(C#N)c1C	FLuc counter 16.9µM
O=C(NNc1ccccn1)C(=O)NNS(=O)(=O)c1ccc(F)cc1	ELG1 DNA repair 21µM
COc1ccccc1NC(=O)NCC(c1ccco1)N1CCCCC1 (configuration not stated)	none
CCOc1ccc(-c2nc(C)c(C(C)=O)n2O)cc1	SMN2 splice enh 12.6µM, Rab9 prom act inconclusive, ELG1 DNA repair inconclusive, FLuc counter 6.75µM, ELG1 genotoxic inconclusive
CC(C)(C)N=C1NN=C(c2cc3ccccc3o2)CS1	NPC1 promoter act 0.63µM, Rab9 prom act 0.4µM, ELG1 DNA repair inconclusive, FLuc counter 1.9µM, ELG1 genotoxic inconclusive (no result: SMN2 splice enh)
CCOC(=O)c1ccc(NC(=S)NNC(=O)c2cc(-c3cccnc3)nc3ccccc23)cc1	ELG1 DNA repair 15µM, FLuc counter 21µM (no result: SMN2 splice enh)
Cc1c(C(=O)Nc2nccs2)oc2c(Cl)cccc12	Rab9 prom act inconclusive (no result: SMN2 splice enh)
CCOc1ccc(S(=O)(=O)N2CCN(CC(O)COc3cccc([N+](=O)[O-])c3)CC2)cc1 (configuration not stated)	ELG1 DNA repair 15µM (no result: SMN2 splice enh)
CCOC(=O)c1c(C)nc2sc3c(=O)n(-c4ccc(OC)cc4)nnc3c2c1-c1ccc(OC)cc1	ELG1 DNA repair inconclusive
COc1cccc(CN(C)C(=O)CCNC(=O)c2ccco2)c1	none (no result: SMN2 splice enh)
COc1ccc(NC(=O)COC(=O)/C=C/c2ccc(OC)c(S(=O)(=O)N3CCOCC3)c2)cc1	none
CC(C)c1cc(C(=O)Nc2ccc3c(c2)OCO3)no1	NPC1 promoter act 2.8µM, SMN2 splice enh 7.1µM, Rab9 prom act 1.6µM, ELG1 DNA repair inconclusive, FLuc counter 3.4µM, ELG1 genotoxic 2.1µM
O=C(COC(=O)C12CC3CC(CC(C3)C1)C2)Nc1ccc([N+](=O)[O-])cc1Br	ELG1 DNA repair inconclusive
CC(C)n1cnc(S(=O)(=O)N2CCCC(C(=O)NCc3ccccc3Cl)C2)c1 (configuration not stated)	none (no result: NPC1 promoter act, SMN2 splice enh, Rab9 prom act, ELG1 DNA repair, ELG1 genotoxic)
COc1ccc(CN=C2NN=C(c3ccc(Cl)cc3)CS2)cc1	NPC1 promoter act 3.5µM, SMN2 splice enh 20µM, Rab9 prom act 3.5µM, ELG1 DNA repair inconclusive, FLuc counter 7.6µM, ELG1 genotoxic inconclusive
O=C(CSc1nnc(NC2CCCCC2)s1)Nc1ccc2c(c1)C(=O)c1ccccc1C2=O	NPC1 promoter act 3.5µM, SMN2 splice enh 11µM, Rab9 prom act 2.8µM, ELG1 DNA repair inconclusive, FLuc counter inconclusive

Compound activity: PubChem, National Center for Advancing Translational Sciences (NCATS)
